# ssDAF12 agonist – S. stercoralis DAF-12 nuclear receptor activators, primary screen, cell-based, luminescence, HEK293, GRIP1 co-expression, lit1-tk-luc. actives 1% (n = 370,000). Nuclear hormone receptor DAF-12 (Strongyloides stercoralis). HEK293 ssDAF-12/GRIP1 lit1-tk-luc reporter; % of 3 µM dafachronic acid response. AID 652126, 2013. activation, % at 6.8 µM;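 active means activation above the mean over all tested compounds plus 3 SD, cut at about 0.9% in these data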;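 further: 0% = DMSO-only wells and 100% = 3 µM delta7-dafachronic acid wells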
# DAX1 inh-1 – DAX1 (NR0B1) inhibitors on StAR promoter, primary screen, cell-based, luminescence, SF-1 (NR5A1), full-length DAX-1. actives 1.1% (n = 370,000). HEK293T StAR-luciferase reporter, SF-1/DAX-1 repression relief. AID 652010, 2013. inhibition, % at 6.8 µM;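 active means inhibition above the mean over all tested compounds plus 3 SD, cut at about 3.6% in these data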;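 further: 0% = DAX-1 cells with DMSO and 100% = cells lacking DAX-1 with DMSO; higher inhibition means more luminescence from relief of DAX-1 repression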
# hgDAF12 agonist – H. glycines DAF-12 receptor agonists, primary screen, cell-based, luminescence, HEK293, GAL4 fusion, UAS-luciferase; AID 687014, 2013; actives 1.8% (n = 370,000); Nuclear hormone receptor DAF-12 (Heterodera glycines), GAL4 fusion; HEK293 GAL4-hgDAF12 UAS-luciferase reporter, agonist luminescence; normalized to butyrate control; activation, % at 6.8 µM;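 active means activation above a cutoff set at the mean of all screened compounds plus 3 SD, cut at about 10% in these data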;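 further: 0% = DMSO wells and 100% = sodium butyrate wells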
# DAX1 inh-2 – DAX1 (NR0B1) inhibitors, primary screen, cell-based, HEK293, Gal4-DAX1, luciferase luminescence; actives 0.99% (n = 340,000); AID 504766, 2011; HEK293 Gal4-DAX1 luciferase reporter; Nuclear receptor subfamily 0 group B member 1 (Homo sapiens), P51843; inhibition, % at 6.75 µM;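 active means inhibition above the mean over all tested compounds plus 3 SD, cut at about 4.2% in these data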;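 further: 0% = DAX1-transfected cells with DMSO and 100% = empty-vector control cells with DMSO; inhibition shows as a rise in luminescence from relieved DAX1 repression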
# Target sequence (P51843 207-470 limits assumed): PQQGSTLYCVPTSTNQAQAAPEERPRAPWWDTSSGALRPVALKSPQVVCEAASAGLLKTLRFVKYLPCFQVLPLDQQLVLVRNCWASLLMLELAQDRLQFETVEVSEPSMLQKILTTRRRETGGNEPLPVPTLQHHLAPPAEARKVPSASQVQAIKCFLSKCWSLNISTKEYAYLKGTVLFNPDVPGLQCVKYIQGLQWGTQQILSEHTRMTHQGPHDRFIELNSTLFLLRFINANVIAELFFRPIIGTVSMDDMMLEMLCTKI
# hcDAF12 agonist – H. contortus DAF-12 nuclear receptor activators, primary screen, cell-based, luminescence, HEK293, lit1-tk-luc reporter | HEK293 hcDAF-12 lit1-tk-luc reporter; 0% DMSO, 100% Δ7-dafachronic acid | actives 1.4% (n = 370,000) | activation, % at 6.8 µM | AID 652067, 2013;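 active means activation above the mean of all tested compounds plus 3 SD, cut at about 5.5% in these data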;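 further: 100% = response to 3 µM Δ7-dafachronic acid high control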
# DAX1 inh confirm – DAX1 (NR0B1) inhibitors relieving SF-1 repression, confirmation, cell-based, luminescence, HEK293T, full-length DAX-1, SF-1 activated StAR promoter | shares compounds with DAX1 inh-1 | HEK293T StAR-promoter luciferase reporter, SF-1/DAX-1 repression | inhibition, % at 6.8 µM | actives 87% (n = 2,400);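 active means inhibition above the average of every tested compound plus 3 SD, cut at about 3.8% in these data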;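 further: 0% = DAX-1 cells with DMSO and 100% = no DAX-1 control cells with DMSO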
# SF1 mutant ctr – StAR reporter signal changes without DAX1, counter-screen for DAX1 inhibitor project, cell-based, luminescence, AF-2 mutant SF-1, transactivation; inhibition, % at 6.8 µM; shares compounds with DAX1 inh-1; AID 652136, 2013; actives 78% (n = 2,400); HEK293 StAR-luciferase, SF-1 AF2 mutant;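 active means inhibition above the mean of all tested compounds plus 3 SD, cut at about 3% in these data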;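 further: 0% = DAX-1 transfected cells with DMSO and 100% = cells without DAX-1 with DMSO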
# LXRb hcDAF ctr – LXR agonists, Gal4 luciferase reporter, confirmation, counter-screen for hcDAF-12 agonist project, cell-based, luminescence, HEK293, H. contortus campaign; shares compounds with hcDAF12 agonist; HEK293 Gal4-LXR tk-luc reporter, 24 h; normalized: DMSO 0%, positive control 100%; activation, % at 6.8 µM; 3,400 tested, under 10 active;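 active means mean percent activation of the reporter above a cutoff set as the average over tested compounds plus their standard deviation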
# hcDAF12 conf – H. contortus DAF-12 receptor agonists, confirmation, cell-based, luminescence, HEK293, lit1-tk-luc, triplicate; activation, % at 6.8 µM; actives 61% (n = 3,400); shares compounds with hcDAF12 agonist; HEK293 hcDAF-12 lit1-tk-luc reporter; % of Δ7-dafachronic acid response;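 active means mean activation across triplicate tests above the threshold derived from the earlier primary screen, cut at about 5.5% in these data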;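 further: 0% = DMSO only wells and 100% = 3 µM Δ7-dafachronic acid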
# * = called active by the depositor; . = no result shown. Shown are actives, neighbours in structure and some others; about 4.1% of the full set was active somewhere.
SMILES,ssDAF12 agonist,DAX1 inh-1,hgDAF12 agonist,DAX1 inh-2,hcDAF12 agonist,DAX1 inh confirm,SF1 mutant ctr,others
C/C(=N\Nc1ccc(C(=O)O)cc1)c1ccc(Br)cc1,1,5.1*,19*,-3,12*,16*,5.3*,LXRb hcDAF ctr=2;hcDAF12 conf=14*
O=C(/C=C(\Nc1ccc(Cl)c(Cl)c1)c1ccccc1)c1ccccc1,-1,0,0,.,2,.,.,
Cc1ccc(NC(=O)[C@@H]2CC(=O)O[C@@H]2c2ccccc2)c(C)c1,-2,-1,-1,.,1,.,.,
Nc1ccn([C@@H]2O[C@H](CNCc3ccc(N4CCNCC4)cc3)[C@@H](O)[C@H]2O)c(=O)n1,-2,-1,8,1,0,.,.,
CCC1CSC(=Nc2ccc(C)cc2)N1C(=O)CN1C(=O)NC2(CCCC2)C1=O (configuration not stated),0,10*,13*,0,8.4*,9.1*,3,LXRb hcDAF ctr=1;hcDAF12 conf=6.3*
Cc1ccnc(NC(=O)CNC(=O)COc2ccccc2)c1,0.9*,7.6*,9,2,3,7.2*,4.0*,
CCOc1cc(/C=N/NC(=O)c2ccccn2)ccc1OC(=O)c1cccs1,-1,3,6,1,2,.,.,
Cn1ccc(C(=O)Nc2sc3c(c2C(N)=O)CCCCC3)n1,-1,10*,12*,2,7.8*,4.9*,3,LXRb hcDAF ctr=1;hcDAF12 conf=6.9*
CCCCn1nnnc1SCC(=O)N1CCN(C(=O)c2ccco2)CC1,-1,1,-1,0,-1,.,.,
COc1ccc2oc(C(=O)Nc3ccccn3)c(C)c2c1,1.1*,13*,21*,0,18*,12*,6.1*,LXRb hcDAF ctr=2;hcDAF12 conf=18*
O=C(Nc1cccc(F)c1)OCCN1CCCC12CCC(c1ccccc1)CC2 (configuration not stated),-2,.,1,.,-2,.,.,
Oc1c(Br)cc(Br)cc1C=Nc1ccc2c(c1)OCCO2,-2,-2,-3,-1,-3,.,.,
O=c1c2c(nc3cc(-c4ccc(F)cc4)[nH]n13)CCCC2,1,5.4*,10,-1,6.9*,11*,3.4*,LXRb hcDAF ctr=1;hcDAF12 conf=5
Cn1c(NCc2c(O)ccc3ccccc23)nc2ccccc21,-1,0,1,-1,0,.,.,
Cc1ccc(-n2c(COc3ccccc3)nnc2SCC(=O)Nc2ccc3c(c2)OCO3)cc1,-1,-2,-1,.,0,.,.,
O=C(c1ccccc1)c1ccc2ccccc2n1,-1,0,1,2,-2,.,.,
C[C@H](CO)N1C[C@H](C)[C@@H](CN(C)C(=O)c2ccncc2)OCc2cn(nn2)CCCC1=O,0,0,3,.,-1,.,.,
O=C(NCC1COc2ccccc2O1)c1ccc(NC(=O)c2cccc(F)c2F)cc1 (configuration not stated),-1,-2,0,.,-2,.,.,
O=C1C[C@@H](C(=O)Nc2ccc(Cl)cc2)[C@@H](c2ccccc2)O1,-2,-1,-2,.,0,.,.,
CC(=O)Nc1ccc(/C(C)=N/NC(=O)c2ccc(F)cc2)cc1,-1,0,5,0,-1,.,.,
CC(=O)CCN1CCSCCS1(=O)=O,-1,-1,-2,.,-2,.,.,
C/C(=N\Nc1cccc2cccnc12)c1ccccc1O,4.2*,5.6*,25*,9.6*,25*,14*,4.3*,LXRb hcDAF ctr=3;hcDAF12 conf=20*
Cc1nnc(NC(=O)C2=COCCO2)s1,-1,2,2,0,1,.,.,
COc1ccc(NC(=O)N2CCc3ccccc3C2)cc1OC,-1,-1,2,1,-1,.,.,
Cc1ccc2nc(CSc3nc(C)cc(C)c3C#N)[nH]c2c1,2.0*,5.8*,9,1,17*,14*,7.4*,LXRb hcDAF ctr=2;hcDAF12 conf=20*
SMILES,ssDAF12 agonist,DAX1 inh-1,hgDAF12 agonist,DAX1 inh-2,hcDAF12 agonist,DAX1 inh confirm,SF1 mutant ctr,others
CCOCCCNC(=O)C1CCN(S(=O)(=O)c2cc3c(cc2Br)CCN3C(=O)CC)CC1,-1,1,2,.,-2,.,.,
Clc1ccc(OCc2nc(-c3ccccn3)no2)c(Br)c1,0,6.7*,6,-1,6.8*,18*,8.1*,LXRb hcDAF ctr=2;hcDAF12 conf=10*
CCc1ccc(NC(=O)c2noc3c2CCC3)cc1,1.4*,5.7*,12*,-2,9.3*,21*,7.9*,LXRb hcDAF ctr=2;hcDAF12 conf=14*
Cc1ccccc1NS(=O)(=O)c1nnc(NC(=O)c2ccccc2F)s1,-1,0,1,1,0,.,.,
COc1ccccc1C(=O)NCCC(=O)NC1CCC(C)CC1 (configuration not stated),1,8.7*,8,1,4,10*,4.6*,
COc1ccc(OCc2cc(C(=O)NC(C)Cn3cncn3)no2)c(Cl)c1 (configuration not stated),0.9*,6.0*,11*,2,6.7*,3,1,LXRb hcDAF ctr=0;hcDAF12 conf=6.8*
O=C(O)c1cc(N/N=C/c2ccc3c(c2)OCO3)ccc1Cl,-1,6.7*,10,-2,6.0*,6.3*,3.1*,
Cc1cccc(OCC(=O)Nc2nccs2)c1C,1,12*,12*,2,8.6*,13*,8.0*,LXRb hcDAF ctr=1;hcDAF12 conf=6.4*
Cc1ccnc(NC(=O)/C=C/c2ccccc2Cl)c1,1.4*,5.3*,13*,-3,8.9*,8.6*,4.7*,LXRb hcDAF ctr=2;hcDAF12 conf=9.3*

# Screens deposited in PubChem by The Scripps Research Institute Molecular Screening Center.
